In PubChem BioAssay AID1159580 (chemical genetic matrix, 2015):
In all, about 5,500 compounds went through this assay and about 2,000 (36%) were called active. Another 18% or so got no clear call; they are omitted. No stated cut-off is given here; in the data, active means normalized growth mostly below about 0.91 (no sharp cut-off); inconclusive means no clear call, values can overlap the other calls; inactive means mostly above about 0.92. The list shows a part of the results.

Test: chemical genetic growth profiling, strain panel (AID 1159580);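 further: tested at 20 µM; growth read once vehicle control cultures reached saturation at 30 °C; 1 = growth at the plate median or of vehicle wells; lower values mean less growth of the strain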
Details: growth OD

Measured: normalized growth

CCCCCC(O)C1C(=O)OC(C)C(O)/C=C/C=C/C=C/C=C/C=C(\C)C(O)CC(O)CC(O)CC(O)CC(O)CC(O)CC1O (configuration not stated)
inactive: S. cerevisiae deletion strains, locus YJR075W, strain HOC1, hits give low values 0.994 | S. cerevisiae deletion strains, locus YKL009W, strain mrt4, hits give low values 0.999 | S. cerevisiae deletion strains, locus YKL068W, hits give low values 1.03 | S. cerevisiae deletion strains, locus YKL085W, strain MDH1 (second series), hits give low values 0.975 | S. cerevisiae deletion strains, locus YKL085W, strain MDH1, hits give low values 0.975 | S. cerevisiae deletion strains, locus YKL160W, strain elf1, hits give low values 1.01 | S. cerevisiae deletion strains, locus YKL190W, strain CNB1, hits give low values 1.01 | S. cerevisiae deletion strains, locus YKR001C, strain vps1, hits give low values 1.03 | S. cerevisiae deletion strains, locus YKR026C, strain gcn3, hits give low values 0.966 | S. cerevisiae deletion strains, locus YKR091W, strain srl3, hits give low values 0.995 | S. cerevisiae deletion strains, locus YLL001W, strain dnm1, hits give low values 1.01 | S. cerevisiae deletion strains, locus YLL026W, hits give low values 0.982 | S. cerevisiae deletion strains, locus YLL041C, strain sdh2, hits give low values 0.994 | S. cerevisiae deletion strains, locus YLR027C, strain aat2, hits give low values 0.983 | S. cerevisiae deletion strains, locus YLR039C, strain RIC1, hits give low values 1.08 | S. cerevisiae deletion strains, locus YLR058C, strain SHM2, hits give low values 1.01 | S. cerevisiae deletion strains, locus YLR102C, strain apc9, hits give low values 1.02 | S. cerevisiae deletion strains, locus YLR113W, strain HOG1, hits give low values 0.951 | S. cerevisiae deletion strains, locus YLR221C, strain rsa3, hits give low values 1 | S. cerevisiae deletion strains, locus YLR258W, strain gsy2, hits give low values 0.991 | S. cerevisiae deletion strains, locus YLR262C, strain YPT6 (second series), hits give low values 0.997 | S. cerevisiae deletion strains, locus YLR262C, strain YPT6, hits give low values 1.09 | S. cerevisiae deletion strains, locus YLR268W, strain sec22, hits give low values 1.02 | S. cerevisiae deletion strains, locus YLR320W, strain mms22, hits give low values 0.992 | S. cerevisiae deletion strains, locus YLR330W, strain CHS5, hits give low values 1.01 | S. cerevisiae deletion strains, locus YLR342W, strain FKS1 (second series), hits give low values 1.06 | S. cerevisiae deletion strains, locus YLR342W, strain FKS1, hits give low values 0.983 | S. cerevisiae deletion strains, locus YLR357W, strain rsc2, hits give low values 0.972 | S. cerevisiae deletion strains, locus YLR370C, strain arc18, hits give low values 0.982 | S. cerevisiae deletion strains, locus YLR371W, strain rom2, hits give low values 1.02 | S. cerevisiae deletion strains, locus YLR384C, strain iki3, hits give low values 0.985 | S. cerevisiae deletion strains, locus YLR418C, strain cdc73, hits give low values 1.02 | S. cerevisiae deletion strains, locus YML016C, strain PPZ1, hits give low values 1.01 | S. cerevisiae deletion strains, locus YML032C, strain rad52, hits give low values 1.04 | S. cerevisiae deletion strains, locus YML120C, strain ndi1, hits give low values 1 | S. cerevisiae deletion strains, locus YML124C, strain tub3, hits give low values 1.02 | S. cerevisiae deletion strains, locus YMR058W, strain fet3, hits give low values 0.997 | S. cerevisiae deletion strains, locus YMR078C, strain ctf18, hits give low values 1.03 | S. cerevisiae deletion strains, locus YMR125W, strain sto1, hits give low values 0.959 | S. cerevisiae deletion strains, locus YMR129W, hits give low values 0.977 | S. cerevisiae deletion strains, locus YMR205C, strain PFK2, hits give low values 0.955 | S. cerevisiae deletion strains, locus YMR223W, strain ubp8, hits give low values 1.03 | S. cerevisiae deletion strains, locus YMR231W, strain pep5, hits give low values 1 | S. cerevisiae deletion strains, locus YMR263W, strain SAP30, hits give low values 1.01 | S. cerevisiae deletion strains, locus YMR307W, strain GAS1, hits give low values 1.12 | S. cerevisiae deletion strains, locus YNL067W, strain RPL9B, hits give low values 1.01 | S. cerevisiae deletion strains, locus YNL071W, strain lat1, hits give low values 0.996 | S. cerevisiae deletion strains, locus YNL128W, strain TEP1, hits give low values 0.998 | S. cerevisiae deletion strains, locus YNL153C, strain GIM3, hits give low values 0.994 | S. cerevisiae deletion strains, locus YNL183C, strain NPR1, hits give low values 0.928 | S. cerevisiae deletion strains, locus YNL209W, strain ssb2, hits give low values 0.997 | S. cerevisiae deletion strains, locus YNL233W, strain BNI4, hits give low values 1 | S. cerevisiae deletion strains, locus YNL248C, strain rpa49, hits give low values 1.01 | S. cerevisiae deletion strains, locus YNL250W, strain rad50, hits give low values 1 | S. cerevisiae deletion strains, locus YNL271C, strain bni1, hits give low values 1.02 | S. cerevisiae deletion strains, locus YNL298W, strain CLA4, hits give low values 1.02 | S. cerevisiae deletion strains, locus YNL307C, strain MCK1, hits give low values 1.06 | S. cerevisiae deletion strains, locus YNL322C, strain KRE1 (second series), hits give low values 0.989 | S. cerevisiae deletion strains, locus YNL322C, strain KRE1, hits give low values 1.01 | S. cerevisiae deletion strains, locus YNR049C, strain mso1, hits give low values 0.984 | S. cerevisiae deletion strains, locus YNR052C, strain pop2, hits give low values 1.02 | S. cerevisiae deletion strains, locus YOL006C, strain TOP1, hits give low values 1.01 | S. cerevisiae deletion strains, locus YOL012C, strain htz1 1.12 | S. cerevisiae deletion strains, locus YOL147C, strain pex11, hits give low values 1.02 | S. cerevisiae deletion strains, locus YOR001W, strain rrp6, hits give low values 1 | S. cerevisiae deletion strains, locus YOR061W, strain CKA2, hits give low values 1.01 | S. cerevisiae deletion strains, locus YOR069W, strain VPS5, hits give low values 0.999 | S. cerevisiae deletion strains, locus YOR070C, strain gyp1, hits give low values 0.989 | S. cerevisiae deletion strains, locus YOR080W, strain dia2, hits give low values 0.976 | S. cerevisiae deletion strains, locus YOR083W, strain WHI5, hits give low values 1.01 | S. cerevisiae deletion strains, locus YOR106W, strain vam3, hits give low values 1.01 | S. cerevisiae deletion strains, locus YOR136W, strain idh2, hits give low values 1.03 | S. cerevisiae deletion strains, locus YOR144C, strain elg1, hits give low values 1.03 | S. cerevisiae deletion strains, locus YOR184W, strain ser1, hits give low values 1.06 | S. cerevisiae deletion strains, locus YOR231W, strain MKK1, hits give low values 0.954 | S. cerevisiae deletion strains, locus YOR265W, strain rbl2, hits give low values 0.995 | S. cerevisiae deletion strains, locus YOR270C, strain vph1, hits give low values 1.01 | S. cerevisiae deletion strains, locus YOR290C, strain snf2, hits give low values 0.995 | S. cerevisiae deletion strains, locus YOR316C, strain cot1, hits give low values 1.02 | S. cerevisiae deletion strains, locus YPL051W, strain arl3, hits give low values 0.996 | S. cerevisiae deletion strains, locus YPL055C, strain LGE1, hits give low values 1.01 | S. cerevisiae deletion strains, locus YPL078C, strain atp4, hits give low values 1.01 | S. cerevisiae deletion strains, locus YPL106C, strain sse1, hits give low values 0.987 | S. cerevisiae deletion strains, locus YPL240C, strain hsp82, hits give low values 1.02 | S. cerevisiae deletion strains, locus YPL241C, strain CIN2, hits give low values 1.01 | S. cerevisiae deletion strains, locus YPL256C, strain CLN2, hits give low values 0.975 | S. cerevisiae deletion strains, locus YPR119W, strain clb2, hits give low values 1.02 | S. cerevisiae deletion strains, locus YPR141C, strain kar3, hits give low values 1.03 | S. cerevisiae deletion strains, locus YPR163C, strain tif3, hits give low values 1.02 | S. cerevisiae deletion strains, locus YPR167C, strain met16, hits give low values 1.02 | S. cerevisiae deletion strains, strain wtn01, hits give low values 1.01 | S. cerevisiae strains, strain wild type, hits give low values 1.01
